Only some compounds are listed: those with a hit (about 6.6% of all), similar ones and a draw of the others.
Beta cell apopt: blocks beta cell apoptosis | protection from apoptosis, % (concentration not given with the values) | INS-1E cytokine-induced death, ATP luminescence, 48 h; percent of positive-control rescue, neutral wells zero | 300,000 tested, 0.8% active;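 active means Every replicate reaches about 75%, or at least half do and their mean reaches it too, limit read from the data; inconclusive means At least half of replicates reach the limit but their mean does not; inactive means Under half of replicates reach the limit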;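 further: 0% = cytokine-treated negative control wells and 100% = positive control rescue; higher means more ATP so stronger rescue from cytokine killing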
MPTP block: inhibitors of mitochondrial permeability transition pore | isolated mouse mitochondria, Ca2+ swelling absorbance, 30 min | inhibition, % at 10 µM | 360,000 tested, 1.4% active;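 active means inhibition of 50% or more, scaled per plate between neutral and stimulator controls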;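 further: 0% = DMSO wells given calcium and 100% = 1 mM EGTA wells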
Mdm2-MdmX inh: disrupts the human Mdm2-MdmX interaction; O15151+Q00987; SaOS-2 split-luciferase Mdm2/MdmX complementation, luminescence; inhibition, % at 8 µM; 330,000 tested, 3% active; AID 485346;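 active means inhibition of at least 50% at 8 µM in the primary screen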
Gli-Sufu antag: antagonists of Gli-Sufu signaling; inhibition, % at 5 µM; 340,000 tested, 0.74% active; Sufu-KO-LIGHT fibroblasts, Gli luciferase reporter luminescence;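 active means inhibition above about 55%, limit read from the data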;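 further: 0% = DMSO-treated cells and 100% = wells with medium but no cells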
NR3A LBD binder: modulators (binders) of human NR3A ligand-binding domain; 340,000 tested, 2.5% active; Tm shift relative to glycine control, % at 25 µM; AID 1259313; NR3A LBD differential scanning fluorimetry, Tm shift; 0% = protein alone, 100% = glycine-bound protein;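 active means melting temperature shift of at least 10% of the positive control shift, at one fixed dose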
CSC inhib: blocks cancer stem cells. cancer stem cell-like cells viability, luminescence. inhibition, % at 7.5 µM. 300,000 tested, 1.1% active. AID 2717; in the data active means inhibition above about 75%; inconclusive means no clear call, values can overlap the other calls; tested in HMLE shEcad cells
Mdm2 MdmX conf: confirmation of human Mdm2/MdmX interaction inhibitors. shares compounds with Mdm2-MdmX inh. Mdm2-MdmX binding, luminescent assay. 10,000 tested, 55% active. inhibition, % at 8 µM; in the data active means inhibition above about 40%
Full FLuc ctr: counter-screen for Mdm2/MdmX inhibitors: full-length luciferase; inhibition, % at 8 µM; shares compounds with Mdm2-MdmX inh; SaOS-2 full-length luciferase counterscreen, luminescence; 6,200 tested, 77% active;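 active means mean inhibition at 8 µM reaching about 37%, which flags the compound as non-specific, limit read from the data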;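 further: p53-null SaOS-2 cells with luciferase driven by a doxycycline-inducible promoter; compound on cells about two nights before reading with doxycycline added after day one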
* = called active by the depositor; ? = inconclusive; . = no result given.

SMILES | Beta cell apopt | MPTP block | Mdm2-MdmX inh | Gli-Sufu antag | NR3A LBD binder | CSC inhib | Mdm2 MdmX conf | Full FLuc ctr
CCN(c1ccccc1)S(=O)(=O)c1ccc(Cl)c(NC(=O)CN2CCCCCC2)c1 | 104* | 4 | 69* | 7 | 0 | ? | 23 | .
CCc1nnc(NC(=O)CSc2nc(-c3ccccc3)cc(-c3ccc(OC)cc3)c2C#N)s1 | 11 | 0 | 88* | 5 | 0 | 18 | 9 | .
O=C(NCc1cccc(Cl)c1)C1CCN(S(=O)(=O)c2ccc(F)cc2)CC1 | 5 | -2 | 10 | 9 | 4 | 13 | . | .
COc1ccc(-n2nnnc2SCC(=O)Nc2cc(OC)c([N+](=O)[O-])cc2C)cc1 | 25 | 1 | 52* | 15 | -4 | 1 | 7 | .
Cc1c(OCC(=O)N[C@@H](Cc2c[nH]c3ccccc23)C(=O)O)ccc2c1oc(=O)c1ccccc12 | -8 | -1 | 0 | 1 | -10 | 1 | . | .
CC(C)N(CC(=O)Nc1ccc(Cl)cc1C(F)(F)F)C(=O)CCl | -6 | -2 | 63* | -7 | 0 | -6 | 11 | .
Cc1nc(SCC(=O)Nc2ccc(S(=O)(=O)N3CCOCC3)cc2)c2c(C)c(C)sc2n1 | 11 | 0 | 82* | 11 | -4 | 21 | 44* | 29
CC(=O)NC1=NN(C(C)=O)C(C)(c2ccccc2)S1 (centres undefined) | . | -1 | 60* | 9 | 2 | . | 53* | 53*
COc1ccccc1S(=O)(=O)N(C)C[C@H]1OCc2cnnn2CCCC(=O)N([C@H](C)CO)C[C@@H]1C | . | -1 | . | . | . | . | . | .
CN(C)CCCNC(=O)c1ccc(-c2nc(-c3ccc(Cl)cc3)cs2)cc1 | 47 | -10 | 87* | -8 | -1 | 100* | 94* | 28
CC(C)CCNC(=O)C1CCC(CNS(=O)(=O)c2cccc3nsnc23)CC1 (centres undefined) | 4 | -2 | -4 | -2 | 0 | -12 | . | .
N/C(=N\NC(=O)c1sccc1OCc1ccc(Cl)cc1Cl)c1ccccn1 | 78* | 0 | 62* | -3 | -1 | -3 | 65* | 35
COc1ccccc1N=C1SC(C(=O)Nc2cccc(Cl)c2Cl)C(N)=C1C(N)=O (centres undefined) | 3 | 2 | 56* | -5 | 0 | 79* | 52* | 67*
COC(=O)c1cc(=O)n(Cc2cccs2)c(=Nc2ccc(F)cc2)s1 | 4 | 3 | 50* | 3 | -1 | 121* | 12 | .
C[C@]12c3[nH]c4cc(-c5ccco5)ccc4c3CCN1C(=O)[C@@H](CC(=O)NCC13CC4CC(CC(C4)C1)C3)C[C@@H]2C(=O)N1CCOCC1 | . | -1 | 85* | -3 | 9 | . | 16 | .
COc1cccc(NC(=O)c2sc3nc(N4CCOCC4)c4c(c3c2N)CCCC4)c1 | . | -2 | -29 | -40 | 2 | -10 | . | .
Cc1cccc(NC(=O)c2cc3c([nH]c4ccccc43)c(C)n2)c1C | -3 | 4 | 66* | -2 | 14* | -11 | 3 | .
CCc1cc(Cn2nc(-c3ccccc3)cc2C(=O)NCc2cccs2)on1 | 4 | 5 | 36 | 16 | -3 | 30 | . | .
Cc1ccc(/C=C2\SC(=S)N(CCCC(=O)Nc3ccc(O)cc3)C2=O)cc1 | -1 | 2 | 93* | 42 | -2 | 34 | 89* | 47*
Nc1cc(=O)[nH]c(SCc2cccc3ccccc23)n1 | -1 | -1 | 31 | -15 | -3 | -17 | . | .
COc1ccccc1CN(C)CC(=O)Nc1ccccc1-c1ccccc1 | -2 | 0 | -2 | 6 | 0 | 26 | . | .
CSc1ccc(NC(=O)NCCCN2CCC(Cc3ccccc3)CC2)cc1 | 10 | 2 | 61* | 0 | -1 | 26 | 16 | .
CCOc1ccc(/C=C/C(O)=C2/C(=O)NC3(C)CC2c2ccccc2O3)cc1OC (centres undefined) | -8 | 1 | 83* | 12 | 1 | 24 | 90* | 23
Cc1nc(NC(=O)COC(=O)c2ccc(CO)cc2)c(Cl)cc1Cl | -4 | -2 | 7 | -5 | -1 | -5 | . | .
Cc1ccc(NC(=S)NC(=O)c2ccc(F)cc2)cc1S(=O)(=O)Nc1cccc(Cl)c1 | 16 | 1 | 67* | -30 | 13* | 60 | 54* | 108*
SMILES | Beta cell apopt | MPTP block | Mdm2-MdmX inh | Gli-Sufu antag | NR3A LBD binder | CSC inhib | Mdm2 MdmX conf | Full FLuc ctr
NC(=O)CC(NC(=O)Cc1cccc2ccccc12)c1ccc(NC2CCN(Cc3ccccc3)CC2)c([N+](=O)[O-])c1 (centres undefined) | . | -2 | 55* | 4 | 0 | 4 | 14 | .
CC(=O)Nc1ccc2c(c1)C(=O)c1ccccc1C2=O | 9 | 2 | -109 | -76 | 0 | 8 | . | .
COC(=O)c1ccc(N2CCN(c3ccccc3)CC2)c(N)c1 | -5 | 3 | -17 | -21 | 2 | 4 | . | .
CC(NC(=O)Cn1c(NCCO)nc2ccccc21)C1CC2CCC1C2 (centres undefined) | 0 | -1 | -22 | 1 | 1 | -10 | . | .
CCN(CC)c1ccc(/C=N/NC(=O)c2ccco2)c(O)c1 | 93* | 1 | 59* | -4 | -18 | 113* | 57* | 55*
OCC1(CCc2ccccc2)CCN(Cc2cc(F)ccc2-n2cccn2)CC1 | -2 | 3 | 28 | 21 | 0 | 0 | . | .
O=C(CCCN1C(=O)S/C(=C\C=C\c2ccccc2)C1=O)Nc1ccc(O)cc1 | -1 | 3 | 53* | 31 | 4 | -2 | -1 | .
NC(=O)NOCc1cccc(Cl)c1 | -5 | 3 | 19 | -3 | 1 | 3 | . | .
Cc1cccc(N2CCN(S(=O)(=O)c3ccc4c(c3)CCCN4C(=O)C3CCC3)CC2)c1C | 7 | 0 | 36 | 4 | -5 | -3 | . | .
Cc1cccc(NS(=O)(=O)c2ccc(-c3cnc(C4CC4)o3)cc2)c1C | . | 0 | 85* | 44 | -13 | . | 66* | 76*
CC(C)(C)OC(=O)NCCCCCNC(=O)c1nc[nH]c1C(=O)NCC(=O)OCc1ccccc1 | -3 | -1 | 66* | -1 | 0 | 9 | 46* | 50*
COc1ccc2cc3cc(C(=O)NCCN4CCN(c5ccccc5F)CC4)oc3nc2c1 | 10 | 1 | 57* | 15 | -8 | -9 | 14 | .
FC(F)(F)c1cc(CCN2CCNC[C@@H]2c2ccccc2)cc(C(F)(F)F)c1 | 7 | 0 | 31 | 4 | -1 | 32 | . | .
CCOC(=O)/C(=C\c1cccnc1)C(=O)c1cc(C(C)=O)c(Nc2ccccc2)s1 | 105* | -10 | 97* | 60* | 4 | 97* | 99* | 52*
O=C(OCC1OC2C(Oc3nc(=O)ccn32)C1O)c1ccccc1 (centres undefined) | 2 | 0 | 5 | 1 | -1 | -8 | . | .
CCN1CCN(Cc2ccc(NC(=O)c3cc(NC(=O)c4cnnc5ccccc45)cc(OC)c3)cc2C(F)(F)F)CC1 | 10 | -4 | 52* | 22 | -7 | 2 | 26 | .

Screening results as filed in PubChem BioAssay.
